Measured values from the supplement of paper PMC11732987, “Enantioselective OTUD7B fragment discovery through chemoproteomics screening and high-throughput optimisation” (Communications Chemistry, 2025).

Key:
Assay in all cases: log2 ratio of Biotin-Ahx-Ub-VS probe labelling (compound/DMSO); higher = less target engagement, active = hit call of the paper (q ≤ 0.05, log2 ratio ≤ -1)
Settings in all cases: treatment time: 3 h
[1] = compound: CCC1N(CCc2sccc12)C(=O)CCl
Outline: (§1)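 HEK293T lysate (495 µg per sample, in Tris/CHAPS/IGEPAL buffer with protease inhibitors) was treated in triplicate with compound at 50 or 200 µM or with DMSO for 3 h. It was then treated with Biotin-Ahx-Ub-VS (0.5 µM final) for 1 h. Labelled DUBs were NeutrAvidin-enriched, digested with LysC and trypsin, and run by diaPASEF LC-MS/MS. Median-normalised label-free quantities gave average log2 ratios compound/DMSO by unpaired t-test, using proteins with ≥2 unique peptides.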

[2] = compound: CN1c2ccccc2C(CS1(=O)=O)NC(=O)CCl
Outline: as §1

[3] = compound: Cl.ClCC(=O)N1CCc2ncncc2C1
Outline: as §1

[4] = compound: Cl.Cn1ncc2C(CCCc12)NC(=O)CCl
Outline: as §1

[5] = compound: ClCC(=O)NC1CCOc2ccccc12
Outline: as §1

[6] = compound: ClCC(=O)NC1CCCc2ccccc12
Outline: (§2)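 HEK293T lysate (495 µg per sample, in Tris/CHAPS/IGEPAL buffer with protease inhibitors) was treated in triplicate with compound over a concentration series or DMSO for 3 h, then with Biotin-Ahx-Ub-VS (0.5 µM final) for 1 h. Labelled DUBs were NeutrAvidin-enriched, digested with LysC and trypsin, and run by diaPASEF LC-MS/MS. Spectronaut label-free protein quantities were global-median-normalised. Values are average log2 ratios compound/DMSO from an unpaired t-test, using proteins with ≥2 unique peptides.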

[7] = compound: ClCC(=O)N[C@@H]1CCCc2ccccc12
Outline: as §2

[8] = compound: ClCC(=O)N[C@H]1CCCc2ccccc12
Outline: as §2

[9] = compound: CCC1N(CCc2cc(OC)c(Cl)cc12)C(=O)CCl
Outline: as §1

[10] = compound: CCCC1N(CCc2cc(OC)c(OC)cc12)C(=O)CCl
Outline: as §1

Measured: log2 ratio of Biotin-Ahx-Ub-VS probe labelling

FAM105A (UniProt Q9NUU6)
UniProt Q9NUU6, sequence (Q9NUU6 whole entry): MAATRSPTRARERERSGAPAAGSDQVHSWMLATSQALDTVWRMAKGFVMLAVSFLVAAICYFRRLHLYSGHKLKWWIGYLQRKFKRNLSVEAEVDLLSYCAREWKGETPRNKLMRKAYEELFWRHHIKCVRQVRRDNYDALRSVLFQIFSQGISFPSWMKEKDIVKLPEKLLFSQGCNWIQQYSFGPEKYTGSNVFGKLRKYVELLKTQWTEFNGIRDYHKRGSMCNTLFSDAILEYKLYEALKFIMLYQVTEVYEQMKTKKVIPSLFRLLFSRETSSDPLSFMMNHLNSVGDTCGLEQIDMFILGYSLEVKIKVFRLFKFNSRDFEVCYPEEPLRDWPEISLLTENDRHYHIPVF
inactive: [1]; compound concentration: 50uM -0.137 | [1]; compound concentration: 200uM -0.0129 | [2]; compound concentration: 50uM 0.0298 | [2]; compound concentration: 200uM 0.102 | [3]; compound concentration: 50uM -0.0634 | [3]; compound concentration: 200uM -0.355 | [4]; compound concentration: 50uM -0.00158 | [4]; compound concentration: 200uM -0.0665 | [5]; compound concentration: 50uM -0.0638 | [5]; compound concentration: 200uM -0.105 | [6]; compound concentration: 0.78uM 0.0819 | [6]; compound concentration: 1.56uM 0.102 | [6]; compound concentration: 3.13uM -0.00663 | [6]; compound concentration: 6.25uM 0.0556 | [6]; compound concentration: 12.5uM 0.00386 | [6]; compound concentration: 25uM -0.153 | [6]; compound concentration: 50uM 0.14 | [6]; compound concentration: 100uM -0.0653 | [6]; compound concentration: 200uM 0.157 | [7]; compound concentration: 0.78uM 0.0146 | [7]; compound concentration: 1.56uM 0.139 | [7]; compound concentration: 3.13uM 0.288 | [7]; compound concentration: 6.25uM 0.071 | [7]; compound concentration: 12.5uM -0.0354 | [7]; compound concentration: 25uM -0.00679 | [7]; compound concentration: 50uM 0.0826 | [7]; compound concentration: 100uM 0.0658 | [7]; compound concentration: 200uM -0.0519 | [8]; compound concentration: 0.78uM 0.122 | [8]; compound concentration: 1.56uM -0.0166 | [8]; compound concentration: 3.13uM 0.227 | [8]; compound concentration: 6.25uM 0.317 | [8]; compound concentration: 12.5uM 0.0169 | [8]; compound concentration: 25uM 0.0586 | [8]; compound concentration: 50uM -0.064 | [8]; compound concentration: 100uM 0.0853 | [8]; compound concentration: 200uM 0.091 | [9]; compound concentration: 50uM 0.0998 | [9]; compound concentration: 200uM -0.0916 | [10]; compound concentration: 50uM -0.253 | [10]; compound concentration: 200uM -0.175

USP8 (UniProt P40818)
UniProt P40818, sequence (P40818 whole entry): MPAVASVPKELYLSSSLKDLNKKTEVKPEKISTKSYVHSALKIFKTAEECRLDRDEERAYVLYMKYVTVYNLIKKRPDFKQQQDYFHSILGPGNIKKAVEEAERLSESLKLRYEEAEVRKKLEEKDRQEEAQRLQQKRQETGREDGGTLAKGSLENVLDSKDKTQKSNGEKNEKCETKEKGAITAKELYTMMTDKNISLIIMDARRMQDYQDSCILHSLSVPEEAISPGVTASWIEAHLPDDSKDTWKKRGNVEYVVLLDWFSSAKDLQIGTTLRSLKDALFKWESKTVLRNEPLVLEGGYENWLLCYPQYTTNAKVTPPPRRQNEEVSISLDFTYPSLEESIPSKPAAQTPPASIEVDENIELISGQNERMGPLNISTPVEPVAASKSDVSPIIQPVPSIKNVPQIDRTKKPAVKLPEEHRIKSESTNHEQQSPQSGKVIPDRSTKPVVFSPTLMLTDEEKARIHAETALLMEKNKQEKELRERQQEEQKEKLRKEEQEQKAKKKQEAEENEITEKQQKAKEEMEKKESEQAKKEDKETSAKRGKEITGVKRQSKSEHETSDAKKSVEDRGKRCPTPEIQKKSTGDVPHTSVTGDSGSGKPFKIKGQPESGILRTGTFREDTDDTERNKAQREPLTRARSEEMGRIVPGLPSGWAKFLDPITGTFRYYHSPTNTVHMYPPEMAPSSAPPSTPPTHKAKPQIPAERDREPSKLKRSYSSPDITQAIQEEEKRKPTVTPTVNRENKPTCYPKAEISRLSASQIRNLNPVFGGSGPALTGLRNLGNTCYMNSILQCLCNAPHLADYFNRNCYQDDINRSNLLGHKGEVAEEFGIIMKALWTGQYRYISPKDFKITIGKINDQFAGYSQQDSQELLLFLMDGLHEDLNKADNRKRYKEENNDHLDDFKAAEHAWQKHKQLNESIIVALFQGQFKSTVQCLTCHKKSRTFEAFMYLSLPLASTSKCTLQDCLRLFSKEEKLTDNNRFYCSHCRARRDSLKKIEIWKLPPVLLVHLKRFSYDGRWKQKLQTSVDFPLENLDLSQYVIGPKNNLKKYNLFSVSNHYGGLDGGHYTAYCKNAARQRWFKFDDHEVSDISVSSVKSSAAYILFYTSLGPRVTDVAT
inactive: [1]; compound concentration: 50uM -0.18 | [1]; compound concentration: 200uM -0.116 | [2]; compound concentration: 50uM -0.21 | [2]; compound concentration: 200uM -0.21 | [3]; compound concentration: 50uM -0.0841 | [3]; compound concentration: 200uM -0.378 | [4]; compound concentration: 50uM -0.0611 | [4]; compound concentration: 200uM 0.0851 | [5]; compound concentration: 50uM -0.212 | [5]; compound concentration: 200uM -0.0542 | [6]; compound concentration: 0.78uM -0.0473 | [6]; compound concentration: 1.56uM 0.0438 | [6]; compound concentration: 3.13uM -0.127 | [6]; compound concentration: 6.25uM -0.0217 | [6]; compound concentration: 12.5uM -0.0947 | [6]; compound concentration: 25uM -0.0983 | [6]; compound concentration: 50uM -0.0766 | [6]; compound concentration: 100uM -0.0121 | [6]; compound concentration: 200uM -0.102 | [7]; compound concentration: 0.78uM -0.0947 | [7]; compound concentration: 1.56uM -0.0445 | [7]; compound concentration: 3.13uM -0.000329 | [7]; compound concentration: 6.25uM -0.0324 | [7]; compound concentration: 12.5uM -0.0744 | [7]; compound concentration: 25uM -0.057 | [7]; compound concentration: 50uM -0.0549 | [7]; compound concentration: 100uM -0.0496 | [7]; compound concentration: 200uM -0.123 | [8]; compound concentration: 0.78uM -0.131 | [8]; compound concentration: 1.56uM -0.0656 | [8]; compound concentration: 3.13uM -0.0464 | [8]; compound concentration: 6.25uM 0.0547 | [8]; compound concentration: 12.5uM 0.00701 | [8]; compound concentration: 25uM -0.0406 | [8]; compound concentration: 50uM 0.000255 | [8]; compound concentration: 100uM -0.0245 | [8]; compound concentration: 200uM -0.143 | [9]; compound concentration: 50uM -0.0467 | [9]; compound concentration: 200uM -0.231 | [10]; compound concentration: 50uM -0.414 | [10]; compound concentration: 200uM -0.636

USP14 (UniProt P54578)
UniProt P54578, sequence (P54578 whole entry): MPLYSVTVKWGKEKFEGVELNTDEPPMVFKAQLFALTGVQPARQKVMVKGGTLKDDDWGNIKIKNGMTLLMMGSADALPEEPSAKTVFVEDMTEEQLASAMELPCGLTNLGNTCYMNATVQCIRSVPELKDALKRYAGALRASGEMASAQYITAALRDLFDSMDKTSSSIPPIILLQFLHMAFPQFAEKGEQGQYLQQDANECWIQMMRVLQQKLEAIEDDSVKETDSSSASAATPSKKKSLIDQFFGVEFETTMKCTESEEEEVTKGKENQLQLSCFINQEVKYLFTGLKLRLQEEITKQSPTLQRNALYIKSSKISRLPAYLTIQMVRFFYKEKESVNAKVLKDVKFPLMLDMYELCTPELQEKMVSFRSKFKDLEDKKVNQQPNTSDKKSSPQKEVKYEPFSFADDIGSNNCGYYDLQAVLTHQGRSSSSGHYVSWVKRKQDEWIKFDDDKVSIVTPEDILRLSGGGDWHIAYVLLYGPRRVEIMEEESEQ
inactive: [1]; compound concentration: 50uM -0.3 | [1]; compound concentration: 200uM -0.357 | [2]; compound concentration: 50uM -0.167 | [2]; compound concentration: 200uM -0.105 | [3]; compound concentration: 50uM 0.049 | [3]; compound concentration: 200uM -0.23 | [4]; compound concentration: 50uM 0.132 | [4]; compound concentration: 200uM 0.0271 | [5]; compound concentration: 50uM -0.194 | [5]; compound concentration: 200uM -0.0567 | [6]; compound concentration: 0.78uM -0.378 | [6]; compound concentration: 1.56uM -0.128 | [6]; compound concentration: 3.13uM -0.334 | [6]; compound concentration: 6.25uM -0.143 | [6]; compound concentration: 12.5uM -0.315 | [6]; compound concentration: 25uM -0.455 | [6]; compound concentration: 50uM -0.285 | [6]; compound concentration: 100uM -0.509 | [6]; compound concentration: 200uM -0.231 | [7]; compound concentration: 0.78uM -0.393 | [7]; compound concentration: 1.56uM -0.0826 | [7]; compound concentration: 3.13uM -0.368 | [7]; compound concentration: 6.25uM -0.447 | [7]; compound concentration: 12.5uM -0.296 | [7]; compound concentration: 25uM -0.25 | [7]; compound concentration: 50uM -0.116 | [7]; compound concentration: 100uM -0.289 | [7]; compound concentration: 200uM -0.289 | [8]; compound concentration: 0.78uM -0.158 | [8]; compound concentration: 1.56uM -0.187 | [8]; compound concentration: 3.13uM -0.308 | [8]; compound concentration: 6.25uM -0.249 | [8]; compound concentration: 12.5uM -0.442 | [8]; compound concentration: 25uM -0.253 | [8]; compound concentration: 50uM -0.322 | [8]; compound concentration: 100uM -0.332 | [8]; compound concentration: 200uM -0.157 | [9]; compound concentration: 50uM -0.071 | [9]; compound concentration: 200uM -0.127 | [10]; compound concentration: 50uM -0.132 | [10]; compound concentration: 200uM 0.0879
